This is an account of results in PubChem BioAssay (EPA / NIEHS).

Inconclusive results are not listed. Active and inactive are the calls of the source. Rule for the calls: active = hit-call score of the fitted dose curve at least 0.9, where 1 is the maximum; inconclusive = response in the unintended direction; inactive = score below 0.9.

Chain of human Janus Kinase 2 (Jak2), JAK2 (gene 3717) (O60674 whole entry, looked up): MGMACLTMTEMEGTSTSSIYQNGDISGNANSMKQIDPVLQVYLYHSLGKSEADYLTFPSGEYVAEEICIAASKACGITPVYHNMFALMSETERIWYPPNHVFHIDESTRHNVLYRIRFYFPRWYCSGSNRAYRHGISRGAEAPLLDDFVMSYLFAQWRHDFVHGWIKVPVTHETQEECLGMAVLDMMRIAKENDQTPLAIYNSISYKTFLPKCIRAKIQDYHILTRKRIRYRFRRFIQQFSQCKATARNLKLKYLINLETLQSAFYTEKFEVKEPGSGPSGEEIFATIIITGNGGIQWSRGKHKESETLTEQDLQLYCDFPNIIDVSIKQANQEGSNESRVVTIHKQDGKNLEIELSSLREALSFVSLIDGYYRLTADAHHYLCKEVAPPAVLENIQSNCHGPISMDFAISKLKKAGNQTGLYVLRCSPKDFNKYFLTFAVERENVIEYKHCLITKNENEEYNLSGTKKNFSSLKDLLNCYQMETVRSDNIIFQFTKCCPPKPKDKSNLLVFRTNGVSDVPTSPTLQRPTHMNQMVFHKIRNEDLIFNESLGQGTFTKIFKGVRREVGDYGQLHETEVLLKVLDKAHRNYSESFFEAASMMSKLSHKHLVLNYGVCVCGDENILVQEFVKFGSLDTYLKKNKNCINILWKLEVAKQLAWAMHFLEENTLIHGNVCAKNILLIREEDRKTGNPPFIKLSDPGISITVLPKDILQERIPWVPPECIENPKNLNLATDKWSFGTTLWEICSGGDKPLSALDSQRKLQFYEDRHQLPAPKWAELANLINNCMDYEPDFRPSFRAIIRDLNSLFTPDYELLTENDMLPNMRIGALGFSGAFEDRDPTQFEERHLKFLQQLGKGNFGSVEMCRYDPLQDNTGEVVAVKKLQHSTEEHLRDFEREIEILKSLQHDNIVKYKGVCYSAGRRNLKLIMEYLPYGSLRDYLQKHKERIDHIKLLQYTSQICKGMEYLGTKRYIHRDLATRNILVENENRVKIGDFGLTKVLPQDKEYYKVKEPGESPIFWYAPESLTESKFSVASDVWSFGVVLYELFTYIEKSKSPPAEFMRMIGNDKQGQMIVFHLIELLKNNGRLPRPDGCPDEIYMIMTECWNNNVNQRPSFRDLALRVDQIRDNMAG

In one experiment the target is human Esterase Plasma (ES), BCHE (gene 590) (UniProt P06276). Briefly: NVS_ENZ_hES: NovaScreen (NVS) Enzymatic Assay for human Esterase Plasma (ES) (AID 2283157). In short, it runs like this: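 Esterase from human plasma, cell-free, colorimetric absorbance read 0.25 h after dosing. Screened at 25 uM in duplicate, with threshold-passing chemicals run in concentration-response up to 50 uM; loss of signal fitted versus DMSO.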
Chain of human Esterase Plasma (ES), BCHE (gene 590) (P06276 whole entry, looked up): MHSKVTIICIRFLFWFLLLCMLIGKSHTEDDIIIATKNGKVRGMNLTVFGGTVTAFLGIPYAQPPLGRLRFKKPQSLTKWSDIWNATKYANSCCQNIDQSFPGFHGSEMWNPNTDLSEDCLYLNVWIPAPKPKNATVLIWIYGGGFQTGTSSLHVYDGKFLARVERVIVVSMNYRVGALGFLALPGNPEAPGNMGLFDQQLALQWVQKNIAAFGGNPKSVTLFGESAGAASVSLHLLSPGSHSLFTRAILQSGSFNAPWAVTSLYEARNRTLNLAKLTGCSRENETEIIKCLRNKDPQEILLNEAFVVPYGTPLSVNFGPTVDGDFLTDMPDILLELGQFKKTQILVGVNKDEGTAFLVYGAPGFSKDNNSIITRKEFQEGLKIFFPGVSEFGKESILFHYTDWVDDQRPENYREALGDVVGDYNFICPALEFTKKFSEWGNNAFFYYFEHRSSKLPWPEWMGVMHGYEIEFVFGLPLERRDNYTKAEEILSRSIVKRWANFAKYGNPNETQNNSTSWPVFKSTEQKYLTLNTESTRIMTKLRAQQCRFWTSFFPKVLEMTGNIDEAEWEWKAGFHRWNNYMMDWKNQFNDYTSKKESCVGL
`CSc1ccc(Oc2ccc(S(N)(=O)=O)cc2CN(C)C)cc1C`: the AC50 was 0.108 µM (active).

Consider `CN(C)CCCN(C)CCCN(C)C`, for which the AC50 is 31.8 µM (active).

For the compound `Cn1cnc2c1c(=O)[nH]c(=O)n2C`, the result was inactive.

For `CN(C)C(=O)NC1(c2ccccc2)CCN(CC[C@@]2(c3ccc(F)c(F)c3)CN(C(=O)c3ccccc3)CCO2)CC1`, the half-maximal activity concentration (AC50) was 19.1 µM (active).

On to `Cc1cc(SC2=C(O)C[C@@](CCc3ccc(N)cc3)(C(C)C)OC2=O)c(C(C)(C)C)cc1CO`, for which the AC50 is 7.01 µM (active).

For `CCN(CC)CCOc1ccc(C(=C(Cl)c2ccccc2)c2ccccc2)cc1`, the result was inactive.

As to `CCC(C)N(C)C(=O)c1cc2ccccc2c(-c2ccccc2Cl)n1` (stereo not drawn), the AC50 is 9.91 µM (active).

The target of a further experiment is human Ephrin type-A Receptor 1 (EphA1), EPHA1 (gene 2041) (UniProt P21709). Put plainly: NVS_ENZ_hEphA1: NovaScreen (NVS) Enzymatic Assay for human Ephrin type-A Receptor 1 (EphA1) (AID 2283158).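 Note: activity is signal loss versus DMSO meaning EphA1 kinase inhibition.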 The gist of the method: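 Chemicals first tested in duplicate at 25 uM against recombinant EphA1 with a fluorescent substrate; those passing threshold went to singleton dose-response topping at 50 uM. Activity read 1 h later as mobility-shift fluorescence, loss of signal relative to DMSO.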
Chain of human Ephrin type-A Receptor 1 (EphA1), EPHA1 (gene 2041) (P21709 whole entry, looked up): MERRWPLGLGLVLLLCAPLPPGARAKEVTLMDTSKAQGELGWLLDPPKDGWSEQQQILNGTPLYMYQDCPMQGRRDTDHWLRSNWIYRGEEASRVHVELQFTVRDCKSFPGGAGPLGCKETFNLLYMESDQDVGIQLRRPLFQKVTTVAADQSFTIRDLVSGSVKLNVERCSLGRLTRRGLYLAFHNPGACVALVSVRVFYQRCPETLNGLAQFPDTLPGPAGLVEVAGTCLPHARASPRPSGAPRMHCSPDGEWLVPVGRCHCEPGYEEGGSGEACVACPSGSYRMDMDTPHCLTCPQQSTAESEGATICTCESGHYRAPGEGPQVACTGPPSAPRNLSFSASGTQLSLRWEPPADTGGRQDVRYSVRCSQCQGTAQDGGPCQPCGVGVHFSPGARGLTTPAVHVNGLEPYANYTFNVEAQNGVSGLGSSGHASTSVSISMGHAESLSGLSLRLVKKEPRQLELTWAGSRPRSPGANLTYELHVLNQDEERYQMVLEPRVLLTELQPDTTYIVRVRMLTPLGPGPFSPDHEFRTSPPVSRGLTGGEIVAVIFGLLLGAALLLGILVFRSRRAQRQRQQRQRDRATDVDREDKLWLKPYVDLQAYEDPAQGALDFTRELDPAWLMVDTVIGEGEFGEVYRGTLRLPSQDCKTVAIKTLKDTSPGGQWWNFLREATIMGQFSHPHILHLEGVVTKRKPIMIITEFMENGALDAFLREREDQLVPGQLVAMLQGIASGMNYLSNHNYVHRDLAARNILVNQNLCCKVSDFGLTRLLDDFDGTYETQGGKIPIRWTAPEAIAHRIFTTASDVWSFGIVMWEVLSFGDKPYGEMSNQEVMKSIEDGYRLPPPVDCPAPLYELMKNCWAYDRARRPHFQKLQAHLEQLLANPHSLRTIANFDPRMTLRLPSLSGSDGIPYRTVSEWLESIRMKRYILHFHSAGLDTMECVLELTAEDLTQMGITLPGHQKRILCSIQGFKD
Turning to `CCCCc1nc2cccnc2n1Cc1ccc(-c2ccccc2-c2nnn[nH]2)cc1`, the outcome was inactive.

Turning to `CS(=O)(=O)c1ccc([C@@H](C[C@H]2CCC(=O)C2)C(=O)Nc2cnccn2)cc1Cl`, the compound was called inactive.

Regarding `C#CC(O)C(CC)CCCC` (stereo not drawn), the compound was called inactive.

With `O=C(NS(=O)(=O)/C=C/c1cccs1)c1ccc(F)cc1Br`, the compound was classed as inactive.

For the compound `CCN(CC)CCOc1ccc(C(=C(Cl)c2ccccc2)c2ccccc2)cc1`, the result was inactive.

As to `CCCCCCCCCC[N+](C)(C)[O-]`, the outcome was inactive.

The target of the next experiment is human Janus Kinase 2 (Jak2), JAK2 (gene 3717) (UniProt O60674). Briefly: NVS_ENZ_hJak2: NovaScreen (NVS) Enzymatic Assay for human Janus Kinase 2 (Jak2) (AID 2283169). The gist of the method:
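Cell-free recombinant human JAK2 enzyme activity assay, fluorescence/electrophoretic mobility shift read 1 h after dosing. Screened in duplicate at 25 uM, then concentration-response up to 50 uM; activity as signal loss relative to DMSO.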
Take `CCCCCCCCCCCCCCCCO`: the call was inactive.

As for `O=C1NC(=O)C(c2ccccc2)(c2ccccc2)N1`, the outcome was inactive.

For `CC(C)NCC(O)c1ccc(O)c(O)c1` (stereo not drawn), the result was inactive.

On to `CC(C)COC(=O)CCCCC(=O)OCC(C)C`, for which the result was inactive.

As to `Cc1cc(SC2=C(O)C[C@@](CCc3ccc(N)cc3)(C(C)C)OC2=O)c(C(C)(C)C)cc1CO`, the compound was classed as inactive.

In a further experiment the target is Mitogen-activated protein kinase 3 (Homo sapiens) (UniProt P27361). Put plainly: NVS_ENZ_hMAPK3: NovaScreen (NVS) Enzymatic Assay for human Mitogen-Activated Protein Kinase 3 (MAPK 3) (AID 2283177). In short, it runs like this: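 Cell-free enzymatic assay with recombinant protein and specific substrate; fluorescence and electrophoretic mobility shift read-out 1 h after dosing. Primary screen duplicate at 25 uM; actives then run in concentration-response up to 50 uM, loss of signal versus DMSO.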
Chain of Mitogen-activated protein kinase 3 (Homo sapiens) (P27361 whole entry, looked up): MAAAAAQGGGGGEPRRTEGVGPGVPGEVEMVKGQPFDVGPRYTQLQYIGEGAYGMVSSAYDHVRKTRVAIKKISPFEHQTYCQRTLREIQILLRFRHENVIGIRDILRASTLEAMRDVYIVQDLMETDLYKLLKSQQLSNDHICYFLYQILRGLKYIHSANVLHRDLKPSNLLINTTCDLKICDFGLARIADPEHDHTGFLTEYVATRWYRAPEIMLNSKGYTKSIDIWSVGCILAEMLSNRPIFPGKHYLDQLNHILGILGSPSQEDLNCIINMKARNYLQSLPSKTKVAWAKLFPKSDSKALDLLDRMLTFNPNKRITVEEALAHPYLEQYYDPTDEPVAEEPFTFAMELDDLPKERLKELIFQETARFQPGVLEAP
Turning to `O=C1CCCCC1`, the call was inactive.

Consider `CCCCc1nc2cccnc2n1Cc1ccc(-c2ccccc2-c2nnn[nH]2)cc1`, for which the call was inactive.

As to `CS(=O)(=O)c1ccc([C@@H](C[C@H]2CCC(=O)C2)C(=O)Nc2cnccn2)cc1Cl`, the compound was called inactive.

As to `NC=O`, the call was inactive.

In the case of `NC(=Nc1ccccc1)Nc1ccccc1`, the result was inactive.

For the compound `O=C(O)c1cccnc1`, the call was inactive.

A further experiment addresses Collagenase 3 (Homo sapiens) (UniProt P45452). Briefly: NVS_ENZ_hMMP13: NovaScreen (NVS) Enzymatic Assay for human Matrix Metalloproteinase-13 (MMP13) (AID 2283182). The gist of the method: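 Recombinant MMP13 cleaving fluorescent substrate, cell-free, measured 1 h after dosing. Primary duplicate screen at 25 uM; actives tested in concentration-response up to 50 uM; loss of signal relative to DMSO.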
`CCCCc1nc2cccnc2n1Cc1ccc(-c2ccccc2-c2nnn[nH]2)cc1`: the AC50 is 24.1 µM (active).

For the compound `Nc1nc(=S)c2[nH]cnc2[nH]1`, the AC50 was 27.1 µM (active).

With `CC(C)(C)c1ccccc1`, the AC50 was 19.4 µM (active).

For `Cn1cnc2c1c(=O)[nH]c(=O)n2C`, the result was inactive.
